Test results published in PubChem BioAssay (Tox21).
Records with an inconclusive call do not appear. Active and inactive are the calls of the source. Unless noted, calls follow the shape of the dose curve; as a rule, active = well fitted curve in the direction sought with a large enough effect in the repeat runs; inconclusive = weak or mixed curves; inactive = no such curve, though single readings can be large; an effect the other way counts as inactive or inconclusive. Non-standard residues stand in square brackets, D forms with d. Residues, ends and D or L forms follow the SMILES beside them. *: point of attachment. Sta = CC(C)C[C@H](N)[C@@H](O)CC(=O)O; Isovaleryl = CC(C)CC(=O)*

Columns and labels:
[1] = qHTS assay to identify small molecule agonists or antagonists of the thyroid stimulating hormone receptor (TSHR) signaling pathway - wild type cell line counter screen (AID 1259384; calls by dose curve)
Outline: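 Wild-type HEK293 cells were plated 18 h at 37 C/5% CO2, pin-dosed with compound plus Ro20-1724 medium, held 30 min at room temperature, then given cAMP-d2 and anti-cAMP-cryptate; fluorescence was read after 1 h. Fifteen concentrations, triplicate.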

[2] = target: Thyrotropin receptor (Homo sapiens) (UniProt P16473); test: qHTS assay to identify small molecule antagonists of the thyroid stimulating hormone receptor (TSHR) signaling pathway (AID 1259385; calls by dose curve; also: nearly all actives have a fitted effect of over 20% in size)
Sequence of Thyrotropin receptor (Homo sapiens) (P16473 whole entry, looked up): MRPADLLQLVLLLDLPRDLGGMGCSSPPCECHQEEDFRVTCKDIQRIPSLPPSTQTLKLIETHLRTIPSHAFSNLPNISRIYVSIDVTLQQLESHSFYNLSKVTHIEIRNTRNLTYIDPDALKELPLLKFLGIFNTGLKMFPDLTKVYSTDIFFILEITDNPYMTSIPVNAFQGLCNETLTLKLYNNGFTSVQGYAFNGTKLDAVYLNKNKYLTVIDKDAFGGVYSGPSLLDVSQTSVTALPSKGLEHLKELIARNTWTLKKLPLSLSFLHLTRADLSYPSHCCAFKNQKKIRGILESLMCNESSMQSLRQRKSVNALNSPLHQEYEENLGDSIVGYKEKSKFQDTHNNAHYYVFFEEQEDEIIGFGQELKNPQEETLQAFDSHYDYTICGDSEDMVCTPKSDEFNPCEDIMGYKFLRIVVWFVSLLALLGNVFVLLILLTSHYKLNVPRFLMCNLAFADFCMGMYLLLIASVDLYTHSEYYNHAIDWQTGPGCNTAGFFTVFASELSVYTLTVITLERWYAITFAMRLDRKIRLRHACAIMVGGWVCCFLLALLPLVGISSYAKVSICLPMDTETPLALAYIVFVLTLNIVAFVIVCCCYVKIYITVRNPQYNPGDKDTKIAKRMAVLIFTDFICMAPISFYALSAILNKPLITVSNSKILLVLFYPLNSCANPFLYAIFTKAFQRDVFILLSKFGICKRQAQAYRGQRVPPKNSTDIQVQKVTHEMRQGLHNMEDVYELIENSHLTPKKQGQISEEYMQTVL
Outline: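 TSHR-HEK293 cells were plated and held 18 h at 37C/5% CO2, then given compound plus Ro20-1724 and stimulated with TSH at 1.5 ng/mL final. After 30 min at room temperature, cAMP was detected with cAMP-d2/anti-cAMP-cryptate (1 h) by fluorescence.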

[3] = qHTS assay to identify small molecule agonists of the estrogen receptor alpha (ER-alpha) signaling pathway in the presence of an antagonist - cell viability counter screen (AID 1259386);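 also: series mostly up to about 92 µM; cells exposed to compounds for 22 h at 37 °C before the viability read; nearly all actives have a fitted effect of over 30% in size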
Outline: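 Read-out: CellTiter-Fluor fluorescence after 1hr reagent incubation, measured in the same wells as the luciferase readout. VM7Luc4E2 cells were exposed to 15 compound concentrations with 10.0nM ICI-182,780 for 22hr at 37C.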

[4] = target: Progesterone receptor (Homo sapiens) (UniProt P06401); test: qHTS assay to identify small molecule agonists of the progesterone receptor (PR) signaling pathway (AID 1346784; calls by dose curve; also: nearly all actives have a fitted effect of over 30% in size)
Sequence of Progesterone receptor (Homo sapiens) (P06401 whole entry, looked up): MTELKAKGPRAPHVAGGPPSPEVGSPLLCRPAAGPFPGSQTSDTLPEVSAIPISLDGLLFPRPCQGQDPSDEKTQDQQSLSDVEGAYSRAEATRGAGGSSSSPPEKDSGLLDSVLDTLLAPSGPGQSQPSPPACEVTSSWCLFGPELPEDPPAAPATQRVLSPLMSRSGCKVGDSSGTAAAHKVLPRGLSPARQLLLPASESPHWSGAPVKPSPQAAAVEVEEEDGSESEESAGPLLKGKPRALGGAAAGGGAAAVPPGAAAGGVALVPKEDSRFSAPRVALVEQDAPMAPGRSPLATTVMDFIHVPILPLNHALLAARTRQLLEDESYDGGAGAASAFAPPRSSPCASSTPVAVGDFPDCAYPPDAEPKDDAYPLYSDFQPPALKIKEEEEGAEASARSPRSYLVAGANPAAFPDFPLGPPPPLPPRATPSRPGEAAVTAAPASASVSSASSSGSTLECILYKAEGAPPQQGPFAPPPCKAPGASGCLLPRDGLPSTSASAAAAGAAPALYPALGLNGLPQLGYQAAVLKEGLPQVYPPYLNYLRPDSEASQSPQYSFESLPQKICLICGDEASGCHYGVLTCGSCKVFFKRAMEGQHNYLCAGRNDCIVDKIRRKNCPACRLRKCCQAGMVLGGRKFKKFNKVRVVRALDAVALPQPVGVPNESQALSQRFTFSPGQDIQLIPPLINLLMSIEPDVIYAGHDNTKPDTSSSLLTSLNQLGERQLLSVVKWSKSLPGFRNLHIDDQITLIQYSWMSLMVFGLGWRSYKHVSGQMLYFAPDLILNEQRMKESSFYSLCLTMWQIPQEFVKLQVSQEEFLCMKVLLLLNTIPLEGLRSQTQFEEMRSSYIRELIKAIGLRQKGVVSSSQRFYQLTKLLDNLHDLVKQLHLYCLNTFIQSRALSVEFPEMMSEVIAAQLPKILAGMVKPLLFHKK
Outline: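 Seed PR-UAS-bla HEK 293T cells (2% charcoal-stripped FBS), incubate 6 hr at 37C; add compounds in DMSO, 16 hr at 37C; add LiveBLAzer B/G substrate, 2 hr RT; read fluorescence intensity.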

[5] = target: Progesterone receptor (Homo sapiens) (UniProt P06401); test: qHTS assay to identify small molecule antagonists of the progesterone receptor (PR) signaling pathway (AID 1346795; active = well fitted inhibition curve with a large enough effect in the signal ratio in the repeat runs, not every such curve was filed as active; the % refers to the signal ratio)
Outline: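 Screening used a GripTite HEK293T line with PR-responsive UAS-beta-lactamase. Cells were challenged with compound in the presence of 1 nM R5020 final for 16 hr at 37C; B/G FRET substrate, 2 hr room temperature, fluorescence.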

[6] = qHTS assay to identify small molecule agonists of the progesterone receptor (PR) signaling pathway - cell viability counter screen (AID 1346799; calls by dose curve; also: nearly all actives have a fitted effect of over 45% in size)
Outline: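 Using the same plates as the PR reporter screen, HEK293T PR-UAS-bla cells received compounds for 16 hr at 37C and were then lysed with CellTiter-Glo; luminescence was read 30 min later at room temperature.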

[7] = qHTS assay to identify small molecule antagonists of the TGF-beta/Smad signaling pathway - cell viability counter screen (AID 1346824); also: nearly all actives have a fitted effect of over 50% in size
Outline: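 SBE-bla HEK 293T cells were plated overnight at 37 C, then given compounds in DMSO plus TGF-beta1 (added as 0.25 ng/mL solution) for 5 hr. After the bla read, CellTiter-Glo was added to the same wells and luminescence read after 30 min at room temperature.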

[8] = qHTS assay to identify small molecule agonists of the TGF-beta/Smad signaling pathway - cell viability counter screen (AID 1346829); also: top concentration of the series differs between compounds; nearly all actives have a fitted effect of over 45% in size
Outline: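 Here the cytotoxicity of library compounds is measured in SBE-bla HEK 293T cells treated for 5 hr, using CellTiter-Glo added to wells already read for the beta-lactamase reporter.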

[9] = qHTS assay to identify small molecule antagonists of the progesterone receptor (PR) signaling pathway - cell viability counter screen (AID 1346798); also: series mostly up to about 92 µM; nearly all actives have a fitted effect of over 50% in size
Outline: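 Measures cytotoxicity in parallel with the PR antagonist reporter read: HEK293T PR-UAS-bla cells get compound and R5020 for 16 hr, and remaining viable cells are quantified by CellTiter-Glo luminescence.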
% is scaled to controls: 0 for no effect and ±100 for the full control effect.

O=C1Nc2ccccc2C1=O
inactive: outcome [1] | outcome [2] | outcome [3] | Potency [4] | Potency [5] | Potency [6] | outcome [7] | outcome [8]

CCCc1ncc(C(=O)O)s1
inactive: outcome [3] | Potency [4] | Potency [5] | outcome [9] | Potency [6] | outcome [7] | outcome [8]

COc1ccc(Cl)cc1C
inactive: outcome [3] | Potency [4] | Potency [5] | outcome [9] | Potency [6] | outcome [7] | outcome [8]

CCCCCC(=O)CC
inactive: outcome [1] | outcome [2] | outcome [3] | outcome [7] | outcome [8]

CCCCCCCCC1CO1 (configuration not stated)
inactive: outcome [1] | outcome [2] | outcome [3] | Potency [4] | Potency [5] | Potency [6] | outcome [7] | outcome [8]

COC(=O)C(c1ccccc1Cl)N1CCc2sccc2C1 (configuration not stated)
inactive: outcome [1] | outcome [2] | outcome [3] | Potency [4] | outcome [9] | Potency [6] | outcome [7] | outcome [8]

COC(=O)c1cc(Cl)c(NC(C)=O)cc1OC
inactive: outcome [1] | outcome [2] | outcome [3] | Potency [4] | Potency [5] | outcome [8]

C=C(C)C(=O)OCCOC1CC2CC1C1C=CCC21 (configuration not stated)
inactive: outcome [1] | outcome [3] | Potency [4] | Potency [5] | Potency [6]

Cc1cc(N)no1
inactive: outcome [1] | outcome [2] | outcome [3] | Potency [4] | Potency [5] | Potency [6] | outcome [8]

O=C[C@@H](O)[C@H](O)[C@H](O)CO
inactive: outcome [1] | outcome [2] | Potency [4] | Potency [5] | outcome [9] | Potency [6] | outcome [7] | outcome [8]

CC(C)CC(=O)N[C@H](C(=O)N[C@H](C(=O)N[C@@H](CC(C)C)[C@@H](O)CC(=O)N[C@@H](C)C(=O)N[C@@H](CC(C)C)[C@@H](O)CC(=O)O)C(C)C)C(C)C (Isovaleryl-VV[Sta]A[Sta]-OH)
inactive: outcome [1] | outcome [2] | outcome [3] | outcome [9] | Potency [6] | outcome [7] | outcome [8]

CC[N+](C)(CC)CC
inactive: outcome [3] | Potency [4] | Potency [5] | outcome [9] | Potency [6] | outcome [7] | outcome [8]

COC(C)(C)CC(C)=O
inactive: outcome [3] | Potency [4] | Potency [5] | outcome [7] | outcome [8]

CNC(=O)c1c(I)c(NC(C)=O)c(I)c(C(=O)O)c1I
inactive: outcome [3] | Potency [4] | Potency [5] | outcome [9] | Potency [6] | outcome [7] | outcome [8]

Cc1nnc(C(=O)NC(C)(C)c2nc(C(=O)NCc3ccc(F)cc3)c(O)c(=O)n2C)o1
inactive: outcome [1] | outcome [2] | Potency [4] | outcome [9] | Potency [6] | outcome [8]

O=C(O)CCC(=O)Nc1ccc(S(=O)(=O)Nc2nccs2)cc1
inactive: Potency [4] | Potency [5] | outcome [9] | Potency [6] | outcome [7] | outcome [8]

CC(C)(C)OC=O
inactive: outcome [1] | outcome [2] | Potency [4] | Potency [6] | outcome [7] | outcome [8]

CCCCCCCCCCCCCCCC/C=C/C1CC(=O)OC1=O (configuration not stated)
inactive: outcome [1] | outcome [2] | outcome [3] | Potency [4] | Potency [6] | outcome [7] | outcome [8]

O=C1CC2(CCCC2)CC(=O)N1CCNCC1COc2ccccc2O1 (configuration not stated)
inactive: outcome [1] | outcome [2] | outcome [3] | Potency [4] | Potency [5] | outcome [7]

C=CC(=O)CC
inactive: outcome [1] | outcome [2] | Potency [4] | Potency [5] | Potency [6] | outcome [7] | outcome [8]

O=c1c(O)c(O)c1=O
inactive: outcome [1] | outcome [2] | outcome [3] | Potency [5] | Potency [6] | outcome [7]

C=CCN(CC=C)CC=C
inactive: outcome [1] | outcome [2] | outcome [3] | Potency [4] | Potency [5] | Potency [6] | outcome [7] | outcome [8]

CC(C)OC(=O)C(C(=O)OC(C)C)=C1SC=CS1
inactive: outcome [1] | outcome [2] | outcome [3] | Potency [4] | outcome [9] | outcome [7] | outcome [8]

COC(=O)c1ccccc1Cl
inactive: outcome [3] | Potency [5] | outcome [9] | outcome [7] | outcome [8]

CC(C)OCCO
inactive: outcome [1] | outcome [2] | outcome [3] | Potency [5] | outcome [9] | outcome [7] | outcome [8]

N=C(N)N1CCc2ccccc2C1
inactive: cAMP activity change [1] 4.39% [at 8.39 µM] | activity change, negative = inhibition [2] 0.0098% [at 8.39 µM] | activity change, negative = cytotoxicity [3] -0.402% [at 8.39 µM] | activity change, negative = inhibition [5] 5.13% [at 8.39 µM] | activity change, negative = cytotoxicity [9] 3.01% [at 8.39 µM] | activity change, negative = cytotoxicity [6] 0.346% [at 8.39 µM] | viability change, negative = cytotoxic [7] -7.19% [at 6.97 µM] | activity change, negative = cytotoxicity [8] -4.14% [at 6.97 µM]

O=Cc1ccccc1S(=O)(=O)O
inactive: outcome [1] | outcome [2] | Potency [4] | Potency [5] | outcome [9] | Potency [6] | outcome [7] | outcome [8]

O=C(c1ccccc1)c1cccc(O)c1
inactive: outcome [1] | outcome [2] | outcome [3] | Potency [4] | Potency [6] | outcome [7] | outcome [8]

Cc1ccc(O)c(C(=O)c2ccccc2)c1
inactive: outcome [1] | outcome [3] | Potency [4] | Potency [5] | outcome [9] | Potency [6] | outcome [7] | outcome [8]
